Like-named read-outs stand apart in the source and are kept apart here.
Columns and labels:
CDKL5 = conditions: read-out: apparent Kd, n = 1
CLK4 = conditions: read-out: apparent Kd, n = 1

Lestaurtinib
potency estimated from few doses (CDKL5; compound concentrations:100 nM and 1000 nM (sheet 'Lestaurtinib' of Supplementary Table 1),run:Lestaurtinib_02577_R1,Plate:MR016): 82.6 nM | potency estimated from few doses (CDKL5; compound concentrations:100 nM and 1000 nM (sheet 'Lestaurtinib' of Supplementary Table 1),run:Lestaurtinib_02577_R2,Plate:MR016): 144 nM | potency estimated from few doses (CDKL5; compound concentrations:100 nM and 1000 nM (sheet 'Lestaurtinib' of Supplementary Table 1),run:Lestaurtinib_02584_R1,Plate:MR017): 86.8 nM | potency estimated from few doses (CDKL5; compound concentrations:100 nM and 1000 nM (sheet 'Lestaurtinib' of Supplementary Table 1),run:Lestaurtinib_02584_R2,Plate:MR017): 37.3 nM | potency estimated from few doses (CDKL5; compound concentrations:100 nM and 1000 nM (sheet 'Lestaurtinib' of Supplementary Table 1),run:Lestaurtinib_02584_R3,Plate:MR017): 565 nM | potency estimated from few doses (CDKL5; compound concentrations:100 nM and 1000 nM (sheet 'Lestaurtinib' of Supplementary Table 1),run:Lestaurtinib_02601_R1,Plate:MR018): 966 nM | potency estimated from few doses (CDKL5; compound concentrations:100 nM and 1000 nM (sheet 'Lestaurtinib' of Supplementary Table 1),run:Lestaurtinib_02601_R2,Plate:MR018): 921 nM | potency estimated from few doses (CDKL5; compound concentrations:100 nM and 1000 nM (sheet 'Lestaurtinib' of Supplementary Table 1),run:Lestaurtinib_02601_R3,Plate:MR018): 143 nM | potency estimated from few doses (CDKL5; compound concentrations:100 nM and 1000 nM (sheet 'Lestaurtinib' of Supplementary Table 1),run:Lestaurtinib_02606_R1,Plate:MR019): 58.1 nM | potency estimated from few doses (CDKL5; compound concentrations:100 nM and 1000 nM (sheet 'Lestaurtinib' of Supplementary Table 1),run:Lestaurtinib_02606_R2,Plate:MR019): 98.3 nM | potency estimated from few doses (CDKL5; compound concentrations:100 nM and 1000 nM (sheet 'Lestaurtinib' of Supplementary Table 1),run:Lestaurtinib_02624_R1,Plate:MR020): 75 nM | potency estimated from few doses (CDKL5; compound concentrations:100 nM and 1000 nM (sheet 'Lestaurtinib' of Supplementary Table 1),run:Lestaurtinib_02624_R2,Plate:MR020): 137 nM | potency estimated from few doses (CDKL5; compound concentrations:100 nM and 1000 nM (sheet 'Lestaurtinib' of Supplementary Table 1),run:Lestaurtinib_02741_R2,Plate:MR023): 695 nM | potency estimated from few doses (CDKL5; compound concentrations:100 nM and 1000 nM (sheet 'Lestaurtinib' of Supplementary Table 1),run:Lestaurtinib_02748_R3,Plate:MR024): 149 nM | potency estimated from few doses (CDKL5; compound concentrations:100 nM and 1000 nM (sheet 'Lestaurtinib' of Supplementary Table 1),run:Lestaurtinib_02752_R1,Plate:MR025): 225 nM | potency estimated from few doses (CDKL5; compound concentrations:100 nM and 1000 nM (sheet 'Lestaurtinib' of Supplementary Table 1),run:Lestaurtinib_02752_R3,Plate:MR025): 226 nM | potency estimated from few doses (CDKL5; compound concentrations:100 nM and 1000 nM (sheet 'Lestaurtinib' of Supplementary Table 1),run:Lestaurtinib_02765_R2,Plate:MR026): 212 nM | potency estimated from few doses (CDKL5; compound concentrations:100 nM and 1000 nM (sheet 'Lestaurtinib' of Supplementary Table 1),run:Lestaurtinib_02766_R3,Plate:MR027): 28.6 nM | potency estimated from few doses (CDKL5; compound concentrations:100 nM and 1000 nM (sheet 'Lestaurtinib' of Supplementary Table 1),run:Lestaurtinib_02795_R2,Plate:MR022): 1690 nM | potency estimated from few doses (CDKL5; compound concentrations:100 nM and 1000 nM (sheet 'Lestaurtinib' of Supplementary Table 1),run:Lestaurtinib_02795_R3,Plate:MR022): 55.9 nM | potency estimated from few doses (CDKL5; compound concentrations:100 nM and 1000 nM (sheet 'Lestaurtinib' of Supplementary Table 1),run:Lestaurtinib_02802_R2,Plate:MR029): 130 nM | potency estimated from few doses (CDKL5; compound concentrations:100 nM and 1000 nM (sheet 'Lestaurtinib' of Supplementary Table 1),run:Lestaurtinib_02896_R1,Plate:MR030): 336 nM | potency estimated from few doses (CDKL5; compound concentrations:100 nM and 1000 nM (sheet 'Lestaurtinib' of Supplementary Table 1),run:Lestaurtinib_02896_R2,Plate:MR030): 99.8 nM | potency estimated from few doses (CDKL5; compound concentrations:100 nM and 1000 nM (sheet 'Lestaurtinib' of Supplementary Table 1),run:Lestaurtinib_02896_R3,Plate:MR030): 1300 nM | potency estimated from few doses (CDKL5; compound concentrations:100 nM and 1000 nM (sheet 'Lestaurtinib' of Supplementary Table 1),run:Lestaurtinib_03172_R1,Plate:MR031): 298 nM | potency estimated from few doses (CDKL5; compound concentrations:100 nM and 1000 nM (sheet 'Lestaurtinib' of Supplementary Table 1),run:Lestaurtinib_03172_R3,Plate:MR031): 99.7 nM | potency estimated from few doses (CDKL5; compound concentrations:100 nM and 1000 nM (sheet 'Lestaurtinib' of Supplementary Table 1),run:Lestaurtinib_03260_R2,Plate:MR033): 460 nM | potency estimated from few doses (CDKL5; compound concentrations:100 nM and 1000 nM (sheet 'Lestaurtinib' of Supplementary Table 1),run:Lestaurtinib_03260_R3,Plate:MR033): 730 nM | potency estimated from few doses (CLK4; compound concentrations:100 nM and 1000 nM (sheet 'Lestaurtinib' of Supplementary Table 1),run:Lestaurtinib_02339_R1,Plate:MR001): 43.2 nM | potency estimated from few doses (CLK4; compound concentrations:100 nM and 1000 nM (sheet 'Lestaurtinib' of Supplementary Table 1),run:Lestaurtinib_02339_R2,Plate:MR001): 51.8 nM | potency estimated from few doses (CLK4; compound concentrations:100 nM and 1000 nM (sheet 'Lestaurtinib' of Supplementary Table 1),run:Lestaurtinib_02339_R3,Plate:MR001): 29.6 nM | potency estimated from few doses (CLK4; compound concentrations:100 nM and 1000 nM (sheet 'Lestaurtinib' of Supplementary Table 1),run:Lestaurtinib_02364_R2,Plate:MR002): 35.4 nM | potency estimated from few doses (CLK4; compound concentrations:100 nM and 1000 nM (sheet 'Lestaurtinib' of Supplementary Table 1),run:Lestaurtinib_02367_R2,Plate:MR003): 78.8 nM | potency estimated from few doses (CLK4; compound concentrations:100 nM and 1000 nM (sheet 'Lestaurtinib' of Supplementary Table 1),run:Lestaurtinib_02367_R3,Plate:MR003): 56.1 nM | potency estimated from few doses (CLK4; compound concentrations:100 nM and 1000 nM (sheet 'Lestaurtinib' of Supplementary Table 1),run:Lestaurtinib_02381_R1,Plate:MR004): 62.4 nM | potency estimated from few doses (CLK4; compound concentrations:100 nM and 1000 nM (sheet 'Lestaurtinib' of Supplementary Table 1),run:Lestaurtinib_02381_R2,Plate:MR004): 34.7 nM

— publication PMC11062922 (Nature Chemical Biology, 2023)
